# Source: PubChem BioAssay
# ROC1-CUL1 inh = inhibitors of human ROC1-CUL1 ubiquitin ligase activity | in vitro K48 di-Ub FRET, acceptor:donor ratio, 45 min | 140,000 compounds, 0.6% hits | E3 ubiquitin-protein ligase RBX1 (Homo sapiens) + Cullin-1 (Homo sapiens), P62877+Q13616 | inhibition, % at 10 µM; in the data active = inhibition above about 25%
# Target sequence (P62877 whole entry, looked up): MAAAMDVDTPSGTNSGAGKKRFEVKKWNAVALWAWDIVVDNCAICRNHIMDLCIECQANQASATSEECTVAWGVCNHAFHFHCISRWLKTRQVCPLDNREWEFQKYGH
# Target sequence (Q13616 whole entry, looked up): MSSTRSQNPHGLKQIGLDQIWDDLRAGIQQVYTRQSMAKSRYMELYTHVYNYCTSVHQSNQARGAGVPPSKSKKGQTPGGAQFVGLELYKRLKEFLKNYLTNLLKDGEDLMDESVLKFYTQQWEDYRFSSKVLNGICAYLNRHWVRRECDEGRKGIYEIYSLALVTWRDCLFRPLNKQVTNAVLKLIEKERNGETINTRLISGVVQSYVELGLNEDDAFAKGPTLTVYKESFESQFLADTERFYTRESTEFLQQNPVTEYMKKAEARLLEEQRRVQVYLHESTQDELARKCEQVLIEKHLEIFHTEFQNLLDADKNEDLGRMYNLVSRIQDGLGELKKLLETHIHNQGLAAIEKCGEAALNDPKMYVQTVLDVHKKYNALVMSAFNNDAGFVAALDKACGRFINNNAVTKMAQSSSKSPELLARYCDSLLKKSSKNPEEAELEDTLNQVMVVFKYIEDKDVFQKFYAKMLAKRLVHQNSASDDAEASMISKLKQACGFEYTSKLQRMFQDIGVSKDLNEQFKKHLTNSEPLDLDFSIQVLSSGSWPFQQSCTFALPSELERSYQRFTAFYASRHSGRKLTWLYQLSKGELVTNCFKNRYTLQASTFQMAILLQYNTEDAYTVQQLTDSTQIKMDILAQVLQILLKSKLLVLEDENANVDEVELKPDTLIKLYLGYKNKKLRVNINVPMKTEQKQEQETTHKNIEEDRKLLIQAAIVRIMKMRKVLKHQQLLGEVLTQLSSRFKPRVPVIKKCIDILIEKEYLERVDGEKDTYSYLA
# * = called active by the depositor. This excerpt belongs to a sample that is enriched for hits.
SMILES,ROC1-CUL1 inh
O=C(Cc1ccc(Br)cc1)Nc1ccc(-c2nnc(-c3ccccc3)o2)cc1,-0.7
COC(=O)c1cc(NC(=O)c2ccccc2C)cc(C(=O)OC)c1,-0.5
NC(=O)c1sc2nnc(-c3ccco3)c(-c3ccco3)c2c1N,-6.9
CC(C)(C)C1CCc2c(sc(NC(=O)c3ccco3)c2C(=O)O)C1 (stereo not drawn),39.5*
CCOC(=O)c1cccc(-n2c(C)cc(C=C3C(=O)N(C)C(=O)N(C)C3=O)c2C)c1,4.4
COc1ccc(/C=N/OC(=O)c2ccccc2)cc1,4.4
Cc1ccccc1NC(=O)CSc1nnc(CSCc2ccc(Cl)c(Cl)c2)n1C,9.4
COC(=O)C1C(=N)OC2=C(C(=O)CC(C)(C)C2)C1c1ccccc1 (stereo not drawn),-10.2
COC(=O)C1C(=N)OC2=C(C(=O)CCC2)C1c1cccc(Br)c1 (stereo not drawn),105.5*
COc1ccc(N2CCN(c3nc(-c4ccccc4)cc(=O)[nH]3)CC2)cc1,-2.0
O=[N+]([O-])c1ccc(S(=O)(=O)c2cccc(C(F)(F)F)c2)nc1,9.0
CC(C)OC(=O)Nc1nc(Cl)cc(Cl)n1,4.3
Cc1cccc(NC(=O)C2=CC3C(=O)CC(c4ccccc4)CC3=NC2=O)c1 (stereo not drawn),-5.1
COc1cc(/C=C2\C(=O)NN(c3ccccc3)C2=O)ccc1OCCOCCOc1ccccc1C,3.2
COC(=O)c1ccc(-n2c(C)ccc2C)cc1,1.2
COC(=O)c1cc(Cc2ccccc2)sc1NC(=O)c1c(C)noc1C,7.9
O=S(=O)(Nc1ccc(O)c(Sc2ncn[nH]2)c1)c1ccccc1,-0.1
CCCCOC(=O)c1cc(-c2ccc(CC3=NC(=S)NC3=O)o2)ccc1Cl,1.4
O=C1CC(CSCc2ccc(Cl)cc2)=NC(=O)N1,4.9
CCOc1cc(/C=C2\C(=O)NN(c3ccccc3)C2=O)cc(Cl)c1OCCOc1ccc(C)cc1C,14.1
COc1ccc(/C=C(\C#N)c2nc3ccccc3s2)cc1[N+](=O)[O-],1.4
COc1cc(/C=C2\SC(=O)N(c3ccc(Cl)cc3)C2=O)c(Br)cc1OCC(=O)O,41.4*
O=S(=O)(Nc1ccc(Br)cn1)c1ccc(Cl)cc1,-8.1
O=C(O)C(Cc1ccccc1)NS(=O)(=O)c1cccs1 (stereo not drawn),-1.2
Cc1c(C(c2ccc(Br)cc2)C2C(=O)Oc3ccccc3C2=O)c(=O)n(-c2ccccc2)n1C (stereo not drawn),-2.7
SMILES,ROC1-CUL1 inh
Cc1cccc(NC(=O)c2snnc2C)c1C,-3.3
CCOc1ccc(N=C2NC(=O)/C(=C/c3cc(Br)c(OC)c(OC)c3)S2)cc1,9.0
O=C1CC2C(CC(OC(=O)c3ccc(-c4ccccc4)cc3)C2/C=C/C(O)COc2cccc(Cl)c2)O1 (stereo not drawn),-2.7
O=C1c2cc(S(=O)(=O)O)ccc2C(=O)c2c(Cl)cccc21,-2.7
O=C(COC(=O)c1ccc2c(c1)C(=O)N(c1ccc(O)cc1)C2=O)c1ccccc1,-4.7
Cc1ccc2cc(C3=CCC(=O)O3)ccc2c1,20.0
Fc1cccc(C2Nc3cccc4cccc(c34)N2)c1,-5.2
C=CCN1C(=O)/C(=C/c2ccc(-c3cccc(C(F)(F)F)c3)o2)C(=O)NC1=S,102.6*
O=C1NN(c2ccccc2)C(=O)/C1=C/c1cc(Cl)cc(Cl)c1OCCCOc1ccc(Cl)cc1,11.2
CCN=C1CC=C(Br)C=C(C(=O)/C=C/c2cc(OC)ccc2OC)C1=O,54.7*
O=C1c2ccccc2C(=O)C1(O)O,46.2*
COC(=O)CN1C(=O)S/C(=C/c2cc(Br)c(Sc3ccc(Cl)cc3)o2)C1=O,4.4
O=c1ccc(=O)n(-c2ccccc2)[nH]1,4.9
CN1CCN(c2cc3ccccc3c(=O)c3ccccc23)CC1,-2.7
CCOC(=O)c1c(NC(=O)Cc2ccccc2)sc2c1CCN(C(=O)OCC)C2,2.3
Cc1c(N=Cc2ccccc2)c(=O)n(C)c(=O)n1C,-7.8
COc1ccc(CNC(=O)CSc2ncc3c(n2)-c2cc(Cl)ccc2N(Cc2ccccc2)S3(=O)=O)cc1,2.5
C=C1C(C(=O)Nc2ccc(N3CCCCC3)cc2)C1C(=O)Nc1ccc(N2CCCCC2)cc1 (stereo not drawn),-6.4
COc1cc(/C=C2/C(=O)NN(c3ccc(C)c(Cl)c3)C2=O)ccc1OCc1ccccc1,0.9
Cc1ccc(-c2cc(-c3c(-c4ccccc4)c4cc(Br)ccc4[nH]c3=O)nc3ccccc23)cc1,5.6
Cc1cccc(OCCOc2c(Cl)cc(Cl)cc2/C=C2\C(=O)NN(c3ccccc3)C2=O)c1,97.8*
CCSc1nnc(NC(=O)/C=C/c2ccco2)s1,1.0
O=C1CSC2=NC(c3ccccc3)=CC(c3cn(-c4ccccc4)nc3-c3ccc(Cl)cc3)N12 (stereo not drawn),-14.1
O=C(/C=C\c1ccco1)Nc1cccc(C(=O)Nc2cccc(O)c2)c1,-4.0
O=C(c1coc(COc2cccc3cccnc23)n1)N1CC[C@@H]2CCCC[C@H]2C1,56.6*
SMILES,ROC1-CUL1 inh
COc1ccc(NC(=O)CSc2ncc3c(n2)-c2cc(Cl)ccc2N(Cc2ccccc2F)S3(=O)=O)cc1,44.8*
COC(=O)c1nnn(Cc2ccc(Cn3nnc(C(=O)OC)c3C(=O)OC)cc2)c1C(=O)OC,-2.4
Cc1ccc(Sc2ccc(CC3=NC(=O)N(Cc4ccccc4)C3=O)o2)cc1,-7.3
CCOc1ccc(C(c2c(C)[nH]n(-c3ccccc3)c2=O)c2c(C)[nH]n(-c3ccccc3)c2=O)cc1OC,8.3
Cc1ccc(Oc2cc(-n3ncc(C#N)c3N)ncn2)cc1,2.9
CC(C)CNC(=O)c1coc(COc2cccc3cccnc23)n1,6.4
Cc1cccc(OCC(=O)NC(C)C(=O)N/N=C/c2ccc(OCc3c(C)cc(C)cc3C)cc2)c1 (stereo not drawn),11.9
Cc1ccc(NC(=O)c2ccc(Cl)cc2Cl)c(S(=O)(=O)O)c1,96.5*
COC(=O)C1Cc2cc(OC)c(OC)cc2CN1 (stereo not drawn),-3.7
Nc1cc(N)nc(SCC(=O)Nc2ccccc2Cl)n1,-4.4
Cc1ccccc1C(=O)Nc1sc2c(c1C(=O)O)CCC(C(C)(C)C)C2 (stereo not drawn),-3.5
CC(=O)Oc1ccc(O)c2c1C(=O)C=CC2=O,105.0*
Cc1ccc2nc(/C(C#N)=C/c3coc4ccccc4c3=O)[nH]c2c1,25.9*
Cc1ccc(-c2nn(-c3ccccc3)cc2-c2nc(-c3ccccc3)c(-c3ccccc3)[nH]2)cc1,-3.5
Cc1ccc(S(=O)(=O)Nc2cc(Sc3nc4ccccc4s3)c(O)c3ccccc23)cc1,9.6
CN1C(=O)C(C(=O)/C=C/c2ccccc2)C(=O)N(C)C1=O,-0.1
COc1cccc(/C=C(\C#N)c2nc3ccc(C)cc3[nH]2)c1,16.9
CCOc1c(Cl)cc(Cl)cc1CNc1nn[nH]n1,2.0
CC(NC(=O)c1ccc(Br)cc1Br)c1ccccc1 (stereo not drawn),13.9
O=C(N/N=C/C1CCCCC1)c1ccc(C(=O)N/N=C/C2CCCCC2)o1,10.6
O=C1NC(NC2CCCCC2)(C(F)(F)F)C(=O)N1c1ccc(OC(F)(F)F)cc1 (stereo not drawn),0.2
CCc1ccc(/C=C2\C(=O)NC(=S)N(C)C2=O)cc1,-2.4
O=C1CC(=Nc2cccc3cc(S(=O)(=O)O)ccc23)c2ccccc2C1=O,79.8*
CCOC(=O)c1ccc(NCc2cc(Br)c(OCc3ccc(Cl)cc3Cl)c(OCC)c2)cc1,-13.8
O=C(O)COc1ccc(Br)cc1/C=C1/SC(=O)N(CC(=O)N2CCCC2)C1=O,-9.0
Cc1ccc(N2C(=O)CC(N3CCN(c4ccccc4Cl)CC3)=NC2=O)cc1,-8.8
